In PubChem BioAssay (NCATS):
Records with an inconclusive call do not appear. Active and inactive are the calls of the source. Calls come from the whole dose curve; as a rule, active = well fitted cell-killing curve with a large enough effect; inconclusive = small, poorly fitted or top-dose-only effect, or effect the other way; inactive = no such curve, though single readings can be large or run the other way.

Experiment: Quantitative highthroughput screen to assess conditional lethalithy of SEM cells grown in RPMI1640 with unreated serum (RPMI+s) (AID 1963883); note: nearly all actives have a fitted effect of over 35% in size
Conditions: SEM B-ALL cells, CellTiter-Glo viability, 48 h; series mostly up to 45.8 µM; viability: at the top concentration
Description: Assay Provider: Jason Cantor Ph.D.
Department of Biochemistry
University of Wisconsin-Madison, Madison, WI, USA
Chemical screening studies have identified drug sensitivities across hundreds of cancer cell lines but most putative therapeutics fail to translate. Discovery and development of drug candidates in models that more accurately reflect nutrient levels in human blood is a major challenge. Here we performed high-throughput screens in conventional versus Human Plasma-Like Medium (HPLM) to identify compounds that were "missed" when screening using the artificial culture condition. Sets of conditional anticancer compounds spanned phases of clinical development and included non-oncology drugs were assessed. […] We also traced conditional phenotypes for several chemotherapeutics to availability of HPLM-specific metabolites and confirmed others for compounds whose reported targets are encoded by nonessential genes. Our findings establish generalizable strategies for exploiting conditional lethality in HPLM to reveal therapeutic candidates and mechanisms of action in cancer cells.
Described herein are the results of each viability screens against three cell lines: NOMO1 (an acute myeloid leukemia cell line); P12-Ichikawa (a T-cell acute lymphoblastic leukemia); and SEM (a B-cell ALL). Each assay was screened using 3 different cell culture media: homemade human plasma-Like medium with 10% dialyzed fetal bovine serum (HPLM+ds); RPMI1640 with 10% untreated FBS and 5mM glucose (RPMI+s); and RPMI1640 with 10% dialyzed fetal bovine serum and 5 mM glucose (RPMI+ds).
PROTOCOL TABLE (as described by Inglese J, Shamu CE and Guy RK. 2007)
SEQUENCE No. (e.g., 1, 2, 3, etc.); […] (e.g., Cells, Incubation, Reagent, etc.); VALUE and DESCRIPTION.
1; Cells; 5 uL; white, solid bottom 1536-well Greiner assay plate.
2; Compounds; 23 nL; Kalypsis pin tool (Wako USA) equipped with a 1536-well pin head to transfer to the assay plates.
3; Incubation; 48 hours; 37C incubation.
4; Reagent; 3 uL; CellTiter Glo (Promega).
5; Incubation; 5 min, room temperature
6; Detection; Luminescence, Viewlux PerkinElmer.
NOTES (numbers refer to Sequence numbers above)
1. Briefly, 5 ul of cell reagent was dispensed using a Multidrop Combi Dispenser. The NOMO1 and SEM cells were plated at 500 cells/well and the P12-Ichikawa line at 1000 cells/well.
2. After seeding the cells, 23 nL of MIPE 4.1 library compounds (in DMSO) were added to each plate using a Kalypsys 1536 Pintool dispenser. Bortezomib at final concentration of […] and DMSO were added to each plate as positive and negative controls respectively. For each screen, MIPE 4.1 compounds were added over an eleven-point concentration range […] in 3-fold dilutions.
3. Each plate was covered with a stainless steel gasketed lid to prevent evaporation and incubated for 48 hour at 37C, 95% relative humidity, and 5% CO2.
4-5. Three microliter CellTilter-GloTM luminescent substrate mix (Promega) reagent was added to the assay plate and incubated at room temperature for 5 min.
6. The luminescence signal was measured using a ViewLux (PerkinElmer) multiplate reader with a 2 second exposure time per plate. Data for each compound were normalized as percent viability such that measurements for DMSO and the empty well controls in each plate were defined as 100% and 0%, respectively.
Potency is the fitted concentration of half-maximal effect.

SMILES	viability	Potency
N[C@@H](Cc1cc(I)c(Oc2cc(I)c(O)c(I)c2)c(I)c1)C(=O)O	92.8% (inactive)	–
Nc1ncnc2nc(-c3ccc(N4CCOCC4)nc3)cc(-c3cccc(Br)c3)c12	82.1% (inactive)	–
CN(CC(=O)N(Cc1ccc(C2CCCCC2)cc1)c1ccc(C(=O)O)c(O)c1)S(=O)(=O)c1c(F)c(F)c(F)c(F)c1F	–	16.6 µM (active)
O=C(O)[C@H](CC(=O)N1C[C@@H]2CCCC[C@H]2C1)Cc1ccccc1	96.3% (inactive)	–
CNC(=O)c1ccc(N2C(=S)N(c3ccc(C#N)c(C(F)(F)F)c3)C(=O)C2(C)C)cc1F	77.1% (inactive)	–
CC(C)c1cc(C(C)C)c(CC(=O)NS(=O)(=O)Oc2c(C(C)C)cccc2C(C)C)c(C(C)C)c1	106% (inactive)	–
COc1ccc(-c2cc(=O)c3c(O)cc(O[C@@H]4O[C@H](CO[C@@H]5O[C@@H](C)[C@H](O)[C@@H](O)[C@@H]5O)[C@@H](O)[C@H](O)[C@@H]4O)cc3o2)cc1O	94.6% (inactive)	–
N#CNC(=NCCCCCCOc1ccc(Cl)cc1)Nc1ccncc1	1.96% (inactive)	–
CC(C)C[C@@H](N)[C@H](O)C(=O)N[C@H](C(=O)N[C@H](C(=O)N[C@@H](CC(=O)O)C(=O)O)C(C)C)C(C)C	96.9% (inactive)	–
NC1=N[C@@]2(c3cc(NC(=O)c4ccc(F)cn4)ccc3F)COC[C@@H]2CS1	–	11.8 µM (active)
Cc1nc2cnc3ccc(C#Cc4cccnc4)cc3c2n1-c1ccc(C(C)(C)C#N)cc1	–	0.132 µM (active)
Nc1nc(Cl)nc2c1ncn2[C@H]1C[C@H](O)[C@@H](CO)O1	–	0.105 µM (active)
Cc1ccc2nc(NCCN)c3ncc(C)n3c2c1	–	23.5 µM (active)
Cc1oncc1C(=O)Nc1ccc(C(F)(F)F)cc1	72.9% (inactive)	–
COc1ccc(CCC(=O)Nc2nc3ccc(Cl)cc3s2)cc1OC	93.1% (inactive)	–
Cc1ccc(C)c(OCCCC(C)(C)C(=O)O)c1	95.8% (inactive)	–
Oc1cc2c(cc1O)C1c3ccc(O)c(O)c3OCC1(O)C2 (stereo not given)	86.1% (inactive)	–
CS(=O)(=O)c1ccc(C2=C(c3ccccc3)C(=O)OC2)cc1	–	16.6 µM (active)
OC[C@H]1O[C@@H](Oc2ccc(O)cc2)[C@H](O)[C@@H](O)[C@H]1O	85.9% (inactive)	–
Cc1cnc(C(=O)O)c[n+]1[O-]	86% (inactive)	–

SMILES	viability	Potency
Nc1nc(F)nc2c1ncn2[C@@H]1O[C@H](COP(=O)(O)O)[C@@H](O)[C@H]1O	–	8.33 µM (active)
CC(C)[C@H](CO)Nc1nc(Nc2cccc(Cl)c2)c2ncn(C(C)C)c2n1	–	0.372 µM (active)
CCn1c(-c2nonc2N)nc2cncc(CNC3CCNCC3)c21	–	2.35 µM (active)
CN1CCC(COc2cnc(-c3cccc(Cn4nc(-c5cccc(C#N)c5)ccc4=O)c3)nc2)CC1	95.2% (inactive)	–
C[C@H]1[C@H](O)O[C@@H]2O[C@@]3(C)CC[C@@H]4[C@H](C)CC[C@@H]1[C@@]24OO3	–	4.69 µM (active)
CCOC(=O)[C@H](CCc1ccccc1)N[C@@H](C)C(=O)N1CCCC1C(=O)O (stereo not given in full)	96% (inactive)	–
CNC(=O)c1ccccc1Sc1ccc2c(C=Cc3ccccn3)n[nH]c2c1	–	5.26 µM (active)
C=C1c2cccc(O)c2C(O)=C2C(=O)[C@@]3(O)C(O)=C(C(N)=O)C(=O)[C@@H](N(C)C)[C@@H]3[C@@H](O)[C@H]12	71.9% (inactive)	–
O=C(CCCCCCC(=O)Nc1ccc([C@H]2O[C@@H](CSc3nc(-c4ccccc4)c(-c4ccccc4)o3)C[C@@H](c3ccc(CO)cc3)O2)cc1)NO	–	7.43 µM (active)
COc1cc(OC)cc(-c2ccc3ncc4ccc(=O)n(-c5ccc(N6CCNCC6)c(C(F)(F)F)c5)c4c3c2)c1	–	16.6 µM (active)
COc1ccc2c(c1)CC[C@H]1[C@@H]2CC[C@]2(C)[C@@H](NCCCCCCN3C(=O)C=CC3=O)CC[C@H]12	111% (inactive)	–
Nc1nc(OCc2ccccc2)c2[nH]cnc2n1	90.3% (inactive)	–
Clc1ccc(-c2nc3sccn3c2C=NOCc2ccc(Cl)c(Cl)c2)cc1	98% (inactive)	–
CC(C)N(CCCNC(=O)Nc1ccc(C(C)(C)C)cc1)C[C@H]1O[C@@H](n2cc(Br)c3c(N)ncnc32)[C@H](O)[C@H]1O	–	20.9 µM (active)
C[C@H]1Oc2cc(cnc2N)-c2c(nn(C)c2C#N)CN(C)C(=O)c2ccc(F)cc21	57.4% (inactive)	–
Fc1ccc(C(c2ccc(F)cc2)N2CCN(CC=Cc3ccccc3)CC2)cc1	79.2% (inactive)	–
C[C@H]1COC2=C1C(=O)C(=O)c1c2ccc2c1CCCC2(C)C	–	2.35 µM (active)
O=c1cc(-c2cccc3c2Sc2ccccc2S3)oc(N2CCOCC2)c1	98% (inactive)	–
O=C(Nc1cccnn1)N1CCC(=Cc2cccc(Oc3ccc(C(F)(F)F)cn3)c2)CC1	72.8% (inactive)	–
NCCCCCC(=O)O	104% (inactive)	–
